Calls of active or inactive are those of the source. Rule for the calls: active = hit-call score of the fitted dose curve at least 0.9, where 1 is the maximum; inactive = score below 0.9.
Tests used:
[1] = ATG_CRE_CIS: Attagene CIS-FACTORIAL HepG2 Assay for human cAMP Responsive Element (CRE) binding protein 3 (AID 2282926); conditions: HepG2 CRE cis-reporter, Attagene multiplexed mRNA; actives raise or lower the signal
How it was run: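 Transfected HepG2 were treated for 24 hours, then RNA was extracted and reporter cDNA amplified with sequence-specific primers. Labelled fragments were separated by capillary electrophoresis, and the CRE signal was fitted bidirectionally with DMSO as baseline.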

[2] = biological target: CCAAT/enhancer-binding protein beta (Homo sapiens) (UniProt P17676); experiment: ATG_C_EBP_CIS: Attagene CIS-FACTORIAL HepG2 Assay for human CCAAT/Enhancer Binding Protein (C/EBP) beta (AID 2282927); conditions: HepG2 Attagene cis-factorial transcription factor reporter; actives raise or lower the signal
Chain of CCAAT/enhancer-binding protein beta (Homo sapiens) (P17676 whole entry, looked up): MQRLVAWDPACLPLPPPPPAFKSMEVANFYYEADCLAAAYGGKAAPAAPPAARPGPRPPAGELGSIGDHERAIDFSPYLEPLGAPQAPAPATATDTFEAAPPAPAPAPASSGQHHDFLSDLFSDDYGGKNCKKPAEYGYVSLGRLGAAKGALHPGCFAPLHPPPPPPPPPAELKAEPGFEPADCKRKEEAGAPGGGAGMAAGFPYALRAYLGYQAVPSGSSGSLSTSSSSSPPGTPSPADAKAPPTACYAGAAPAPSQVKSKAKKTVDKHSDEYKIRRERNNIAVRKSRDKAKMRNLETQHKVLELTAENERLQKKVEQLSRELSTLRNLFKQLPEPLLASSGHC
How it was run: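 HepG2, transient MRTU transfection, 24 h treatment. RT-PCR plus CE fluorescence; DMSO negative control, bidirectional fit.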

[3] = ATG_AP_1_CIS: Attagene CIS-FACTORIAL HepG2 Assay for human Activator Protein 1 (AP-1) (AID 2282931); conditions: HepG2 Attagene cis-factorial AP-1 reporter mRNA; actives raise or lower the signal
How it was run: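 Endogenous transcription-factor activity in human HepG2 liver cells is read through a cis-promoter reporter transcript, sampled 24 h after dosing. Detection uses RT-PCR with capillary electrophoresis; values come from bidirectional fitting relative to DMSO.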

[4] = ATG_AP_2_CIS: Attagene CIS-FACTORIAL HepG2 Assay for human Activator Protein 2 (AP-2) (AID 2282932); conditions: HepG2 AP-2 cis-reporter, Attagene transcription factor profiling; actives raise or lower the signal
How it was run: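 HepG2 cells transiently transfected with cis-element reporter units and exposed for 24 h. Reporter mRNA measured by RT-PCR, FAM labelling, HpaI digestion and capillary electrophoresis. Changes in either direction fitted relative to DMSO.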

[5] = ATG_BRE_CIS: Attagene CIS-FACTORIAL HepG2 Assay for human Bone Morphogenetic Protein (BMP) Response Element (BRE) (AID 2282933); conditions: HepG2 BMP response element reporter, Attagene transcription factor profiling; actives raise or lower the signal
How it was run: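 Transient MRTU transfection of human HepG2 liver cells; 24 h compound treatment; total RNA isolated, reverse-transcribed, PCR-amplified, 6-FAM labelled, HpaI-cut, capillary electrophoresis. DMSO = negative control/baseline, bidirectional fit.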

[6] = ATG_E_Box_CIS: Attagene CIS-FACTORIAL HepG2 Assay for human Enhancer Box (E-box) (AID 2282936); conditions: HepG2 E-box cis-reporter transcription, actives raise or lower the signal
How it was run: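 HepG2 cells transiently transfected with multiplexed cis-element reporter units, dosed 24 h; reporter mRNA quantified by RT-PCR, 6-FAM labelling, HpaI digestion and capillary electrophoresis. E-box (USF1) signal fitted bidirectionally vs DMSO.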

[7] = ATG_M_61_CIS: Attagene CIS-FACTORIAL HepG2 Assay for M61 Transcription Factor (Internal Marker) (AID 2282937); conditions: HepG2 Attagene CIS-FACTORIAL M61 internal marker reporter; actives raise or lower the signal
How it was run: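 Cells were transfected with reporter units under cis-regulatory promoters, treated with chemicals for 24 h, then lysed for RNA. Reporter transcripts were quantified by RT-PCR and capillary electrophoresis, and activity was fitted bidirectionally against DMSO.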

[8] = ATG_EGR_CIS: Attagene CIS-FACTORIAL HepG2 Assay for human Early Growth Response 1 (EGR1) (AID 2282938); conditions: HepG2 Attagene CIS-FACTORIAL EGR reporter mRNA; actives raise or lower the signal
How it was run: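 Endogenous TF activity in HepG2 liver cells was gauged through cis-promoter reporter constructs transiently transfected. After 24 h dosing, reporter mRNA was quantified by RT-PCR and capillary electrophoresis, and curves fitted in both directions versus DMSO.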

[9] = ATG_Ets_CIS: Attagene CIS-FACTORIAL HepG2 Assay for human Erythroblast Transformation Specific (ETS) (AID 2282941); conditions: HepG2 ETS cis-reporter transcription, actives raise or lower the signal
How it was run: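 After transient cis-reporter transfection, HepG2 cells receive test chemical for 24 h. Reporter mRNA levels, measured by RT-PCR and capillary electrophoresis fluorescence, are analysed bidirectionally relative to the DMSO baseline.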

[10] = ATG_FoxO_CIS: Attagene CIS-FACTORIAL HepG2 Assay for human Forkhead box O (FoxO) (AID 2282943); conditions: HepG2 Attagene cis-reporter, FoxO element, mRNA; actives raise or lower the signal
How it was run: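 Transfected HepG2 reporter cells exposed to test chemical for 24 h; reporter RNA measured by reverse transcription, PCR and fluorescent capillary electrophoresis; curves fitted for increases and decreases against DMSO.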

[11] = ATG_GATA_CIS: Attagene CIS-FACTORIAL HepG2 Assay for human GATA Binding Protein (AID 2282944); conditions: HepG2 GATA cis-element reporter, Attagene multiplex mRNA; actives raise or lower the signal
How it was run: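 Transient MRTU transfection, HepG2, 24 h compound exposure. Total RNA → oligo(dT) RT → PCR → 6-FAM primer extension → HpaI cut → CE. Bidirectional fit vs DMSO.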

[12] = ATG_M_32_CIS: Attagene CIS-FACTORIAL HepG2 Assay for M32 Transcription Factor (Internal Marker) (AID 2282949); conditions: HepG2 Attagene cis-factorial M32 reporter, mRNA; actives raise or lower the signal;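 note: background control marker of the multiplexed CIS panel rather than a real target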
How it was run: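 Fluorescent capillary electrophoresis peaks of HpaI-digested, FAM-labelled RT-PCR reporter products give the signal. Source: transiently transfected human liver HepG2 cells, 24 h after chemical dosing; bidirectional fitting against DMSO.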

[13] = ATG_M_06_CIS: Attagene CIS-FACTORIAL HepG2 Assay for M06 Transcription Factor (Internal Marker) (AID 2282950); conditions: HepG2 Attagene CIS-FACTORIAL M06 internal marker reporter; actives raise or lower the signal
How it was run: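 Read-out is fluorescence of labelled reporter cDNA fragments resolved by capillary electrophoresis after RT-PCR. Cells: HepG2 carrying transfected cis-promoter reporter units, treated 24 h. Gain or loss of signal fitted relative to DMSO.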

[14] = ATG_MRE_CIS: Attagene CIS-FACTORIAL HepG2 Assay for human Metal Responsive Element (MRE) (AID 2282954); conditions: HepG2 MRE cis-reporter transcription, Attagene multiplex; actives raise or lower the signal
How it was run: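 HepG2 cells transiently transfected with cis-element-driven reporter units; mRNA measured 24 h after dosing. Reporter transcripts quantified by RT-PCR, FAM labelling, HpaI digestion and capillary electrophoresis; bidirectional fit versus DMSO.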

[15] = biological target: Paired box protein Pax-6 (Homo sapiens) (UniProt P26367); experiment: ATG_Pax6_CIS: Attagene CIS-FACTORIAL HepG2 Assay for human Paired Box 6 (PAX6) (AID 2282956); conditions: HepG2 CIS-FACTORIAL PAX6 reporter transcription, RNA readout; actives raise or lower the signal
Chain of Paired box protein Pax-6 (Homo sapiens) (P26367 whole entry, looked up): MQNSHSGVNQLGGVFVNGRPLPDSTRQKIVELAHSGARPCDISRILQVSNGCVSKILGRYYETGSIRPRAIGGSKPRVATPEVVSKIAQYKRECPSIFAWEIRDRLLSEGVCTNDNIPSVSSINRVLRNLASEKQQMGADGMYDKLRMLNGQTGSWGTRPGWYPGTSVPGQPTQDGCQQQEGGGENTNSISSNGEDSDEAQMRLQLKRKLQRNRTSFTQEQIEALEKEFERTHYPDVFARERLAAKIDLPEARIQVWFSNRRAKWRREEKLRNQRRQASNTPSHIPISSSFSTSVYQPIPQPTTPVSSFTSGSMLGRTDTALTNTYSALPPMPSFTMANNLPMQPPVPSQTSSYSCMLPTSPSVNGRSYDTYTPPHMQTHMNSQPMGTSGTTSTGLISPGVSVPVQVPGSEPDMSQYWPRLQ
How it was run: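 After twenty-four hours of chemical exposure, transfected HepG2 cells are harvested for RNA. Cis-promoter reporter transcripts are amplified, fluorescently labelled and sized by capillary electrophoresis, with gain and loss of signal scored against DMSO.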

[16] = ATG_PXRE_CIS: Attagene CIS-FACTORIAL HepG2 Assay for human Pregnane X Receptor Element (PXRE) (AID 2282957); conditions: HepG2 Attagene CIS-FACTORIAL PXRE reporter, mRNA; actives raise or lower the signal
How it was run: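 Multiplexed cis-reporter assay in transiently transfected human HepG2 cells; 24 h chemical exposure. Reporter transcripts quantified by RT-PCR with fluorescent labeling and capillary electrophoresis.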

[17] = biological target: Transcription factor Sp1 (Homo sapiens) (UniProt P08047); experiment: ATG_Sp1_CIS: Attagene CIS-FACTORIAL HepG2 Assay for human Specificity Protein 1 (Sp1) (AID 2282961); conditions: HepG2 Sp1 cis-reporter transcription, actives raise or lower the signal
Chain of Transcription factor Sp1 (Homo sapiens) (P08047 whole entry, looked up): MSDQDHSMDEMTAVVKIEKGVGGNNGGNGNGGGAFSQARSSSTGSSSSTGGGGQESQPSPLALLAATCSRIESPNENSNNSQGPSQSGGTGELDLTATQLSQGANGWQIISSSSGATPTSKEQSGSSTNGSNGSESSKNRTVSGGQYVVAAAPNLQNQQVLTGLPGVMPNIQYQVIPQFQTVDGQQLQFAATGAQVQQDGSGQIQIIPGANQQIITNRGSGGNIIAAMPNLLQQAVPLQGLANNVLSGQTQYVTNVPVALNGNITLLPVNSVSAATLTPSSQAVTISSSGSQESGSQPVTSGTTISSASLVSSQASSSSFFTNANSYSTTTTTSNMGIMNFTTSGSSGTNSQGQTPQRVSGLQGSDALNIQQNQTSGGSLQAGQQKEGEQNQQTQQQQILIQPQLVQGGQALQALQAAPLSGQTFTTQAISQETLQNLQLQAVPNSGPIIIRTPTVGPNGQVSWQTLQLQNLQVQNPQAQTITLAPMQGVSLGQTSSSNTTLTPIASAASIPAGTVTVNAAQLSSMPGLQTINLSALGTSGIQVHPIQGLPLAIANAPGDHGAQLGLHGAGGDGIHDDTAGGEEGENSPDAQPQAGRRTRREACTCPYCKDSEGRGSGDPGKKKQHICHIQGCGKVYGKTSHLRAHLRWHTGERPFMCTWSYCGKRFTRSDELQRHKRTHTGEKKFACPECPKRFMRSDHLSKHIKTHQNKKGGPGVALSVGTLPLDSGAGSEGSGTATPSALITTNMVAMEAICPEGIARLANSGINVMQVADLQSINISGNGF
How it was run: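 Endogenous Sp1 activity was gauged in human liver HepG2 cells bearing transfected reporter units under a cis-regulating promoter. After 24 h dosing, reporter mRNA was quantified by RT-PCR with capillary electrophoresis, and activity fitted bidirectionally versus DMSO.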

[18] = ATG_SREBP_CIS: Attagene CIS-FACTORIAL HepG2 Assay for human Sterol Regulatory Element Binding (SREBP) (AID 2282962); conditions: HepG2 Attagene cis-factorial SREBP reporter, mRNA; actives raise or lower the signal
How it was run: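 Twenty-four hours after chemical dosing of transfected HepG2 cultures, reporter RNA was converted to cDNA, amplified, end-labelled with 6-FAM and resolved by capillary electrophoresis. Responses were fitted relative to DMSO.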

[19] = biological target: Signal transducer and activator of transcription 3 (Homo sapiens) (UniProt P40763); experiment: ATG_STAT3_CIS: Attagene CIS-FACTORIAL HepG2 Assay for human Signal Transducer and Activator of Transcription 3 (STAT3) (AID 2282963); conditions: HepG2, Attagene cis-factorial STAT3 reporter transcription; actives raise or lower the signal
Chain of Signal transducer and activator of transcription 3 (Homo sapiens) (P40763 whole entry, looked up): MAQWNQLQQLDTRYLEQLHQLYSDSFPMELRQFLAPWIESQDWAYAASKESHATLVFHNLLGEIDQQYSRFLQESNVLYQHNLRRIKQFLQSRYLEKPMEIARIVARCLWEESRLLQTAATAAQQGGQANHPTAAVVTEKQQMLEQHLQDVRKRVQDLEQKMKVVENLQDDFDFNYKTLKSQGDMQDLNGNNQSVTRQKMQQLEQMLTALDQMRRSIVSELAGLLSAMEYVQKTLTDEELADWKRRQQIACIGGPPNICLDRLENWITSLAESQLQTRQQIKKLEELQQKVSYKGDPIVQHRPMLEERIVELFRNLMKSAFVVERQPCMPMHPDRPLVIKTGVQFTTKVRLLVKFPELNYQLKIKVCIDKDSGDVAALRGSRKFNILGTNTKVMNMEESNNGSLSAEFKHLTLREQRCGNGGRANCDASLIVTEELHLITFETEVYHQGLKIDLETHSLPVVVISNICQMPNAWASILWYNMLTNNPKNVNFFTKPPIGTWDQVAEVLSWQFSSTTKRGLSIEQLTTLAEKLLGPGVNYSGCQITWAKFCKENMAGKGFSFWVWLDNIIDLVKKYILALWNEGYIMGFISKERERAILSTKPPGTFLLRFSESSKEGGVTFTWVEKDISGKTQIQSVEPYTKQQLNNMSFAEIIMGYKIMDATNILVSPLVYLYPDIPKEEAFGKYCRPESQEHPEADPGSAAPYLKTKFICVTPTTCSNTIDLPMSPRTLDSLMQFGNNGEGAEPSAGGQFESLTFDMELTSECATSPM
How it was run: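 HepG2 cells transiently transfected with multiple cis-element-driven reporter units report endogenous transcription factor activity. After 24 h compound exposure, reporter mRNA is measured by RT-PCR, 6-FAM labelling, HpaI digestion and capillary electrophoresis. Fitted bidirectionally versus DMSO.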

[20] = ATG_TAL_CIS: Attagene CIS-FACTORIAL HepG2 Assay for human TAL Basal Promoter (AID 2282966); conditions: HepG2 Attagene cis-factorial TAL promoter reporter; actives raise or lower the signal;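 note: background control endpoint measuring basal TAL promoter reporter mRNA not a specific factor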
How it was run: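 Steps: transfect HepG2 with multiple reporter transcription units; dose 24 h; isolate RNA, reverse-transcribe, PCR-amplify, label with 6-FAM, digest with HpaI; resolve by capillary electrophoresis. Bidirectional fitting against DMSO baseline.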

Measured: AC50

C=CCOC(=O)C(=C)C
inactive: all assays above

CCCCC(CC)COC(=O)CS (stereo not given)
active: [16] 13.1 µM
inactive: all other assays above

CC/C=C\CC/C=C/C(OCC)OCC
active: [9] 100 µM | [14] 136 µM | [16] 4.02 µM
inactive: all other assays above

C=CCOCC(CC)(CO)COCC=C
active: [16] 47.1 µM
inactive: all other assays above

CNC[C@H](O)[C@@H](O)[C@H](O)[C@H](O)CO
active: [16] 26 µM
inactive: all other assays above

CCCCCC1CCCC(=O)O1 (stereo not given)
active: [16] 44.5 µM
inactive: all other assays above

COC(=O)CCSCCC(=O)OC
inactive: all assays above

— PubChem BioAssay (EPA / NIEHS)
